PubChem BioAssay (NCI)
This is part of a sample that, as a whole, favours compounds with a hit. Of some 83,000 tested, about 20% had one in any assay.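 How to read the values: 0–100, growth inhibition (40 = 60% inhibited); 0, no net growth; -100 to 0, cell death (-40 = 40% of starting cells died; -100 = all dead).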

Tests used:
Assay in all cases: NCI-60 one-dose screen, 48 h (100 = growth as untreated, 0 = no growth, -100 = all killed)
Details in all cases: 10 µM; active means growth percent below 10; inactive means the rest
NCI-H23 lung = tested on: NCI-H23 lung
NCI-H226 lung = tested on: NCI-H226 lung
NCI-H322M lung = tested on: NCI-H322M lung
HOP-62 NSCLC = tested on: HOP-62 NSCLC
NCI-H460 lung = tested on: NCI-H460 lung
A549/ATCC NSCLC = tested on: A549/ATCC NSCLC
786-0 renal = tested on: 786-0 renal
COLO 205 colon = tested on: COLO 205 colon
DU-145 prostate = tested on: DU-145 prostate
K-562 leukemia = tested on: K-562 leukemia
MALME-3M melanoma = tested on: MALME-3M melanoma
MDA-MB-231 breast = tested on: MDA-MB-231 breast
RXF 393 renal = tested on: RXF 393 renal
SF-268 CNS = tested on: SF-268 CNS
SF-295 CNS = tested on: SF-295 CNS
SF-539 CNS = tested on: SF-539 CNS
UACC-257 melanoma = tested on: UACC-257 melanoma
M14 melanoma = tested on: M14 melanoma
NCI-H522 lung = tested on: NCI-H522 lung

Measured: growth

C=CC(=O)OCCCCCCCC
inactive: NCI-H23 lung 105% | NCI-H226 lung 98.9% | NCI-H322M lung 117% | HOP-62 NSCLC 98.4% | NCI-H460 lung 102% | A549/ATCC NSCLC 99.8% | 786-0 renal 104% | COLO 205 colon 107% | DU-145 prostate 102% | K-562 leukemia 103% | MALME-3M melanoma 108% | MDA-MB-231 breast 109% | RXF 393 renal 120% | SF-268 CNS 102% | SF-295 CNS 104% | SF-539 CNS 99.5% | UACC-257 melanoma 96.7% | M14 melanoma 104%

CC1=CC(C)(C)NC(=S)N1c1ccc(S(=O)(=O)O)c2cccc(S(=O)(=O)O)c12
inactive: NCI-H23 lung 101% | NCI-H226 lung 100% | NCI-H322M lung 127% | HOP-62 NSCLC 99.5% | NCI-H460 lung 110% | A549/ATCC NSCLC 106% | 786-0 renal 112% | COLO 205 colon 102% | DU-145 prostate 111% | K-562 leukemia 116% | MALME-3M melanoma 115% | MDA-MB-231 breast 98.3% | RXF 393 renal 107% | SF-268 CNS 104% | SF-295 CNS 113% | SF-539 CNS 105% | UACC-257 melanoma 112% | M14 melanoma 107%

O=c1cc(-c2ccccc2)nc2cc(-c3ccco3)[nH]n12
inactive: NCI-H23 lung 96.5% | NCI-H226 lung 102% | NCI-H322M lung 95.6% | HOP-62 NSCLC 88.3% | NCI-H460 lung 104% | NCI-H522 lung 71.8% | A549/ATCC NSCLC 56.7% | 786-0 renal 111% | DU-145 prostate 115% | K-562 leukemia 42.8% | MALME-3M melanoma 84.2% | MDA-MB-231 breast 98.8% | RXF 393 renal 100% | SF-268 CNS 93.8% | SF-295 CNS 110% | SF-539 CNS 81.8% | UACC-257 melanoma 43.8% | M14 melanoma 77.8%

O=c1[nH]n(-c2ccccc2)c(=O)cc1Cl
inactive: NCI-H23 lung 106% | NCI-H226 lung 93.6% | NCI-H322M lung 114% | HOP-62 NSCLC 108% | NCI-H460 lung 109% | A549/ATCC NSCLC 102% | 786-0 renal 103% | COLO 205 colon 104% | DU-145 prostate 116% | K-562 leukemia 103% | MALME-3M melanoma 99.9% | MDA-MB-231 breast 97.2% | RXF 393 renal 113% | SF-268 CNS 101% | SF-295 CNS 114% | SF-539 CNS 97.7% | UACC-257 melanoma 97.1% | M14 melanoma 106%

CC1=C(/C=C/C(C)=C/C=C/C(C)=C/CO)C(C)(C)CCC1
inactive: NCI-H23 lung 102% | NCI-H226 lung 104% | NCI-H322M lung 105% | HOP-62 NSCLC 104% | NCI-H460 lung 117% | NCI-H522 lung 105% | A549/ATCC NSCLC 102% | 786-0 renal 103% | COLO 205 colon 110% | DU-145 prostate 112% | MALME-3M melanoma 120% | MDA-MB-231 breast 102% | SF-268 CNS 114% | SF-295 CNS 110% | SF-539 CNS 105% | UACC-257 melanoma 99.9% | M14 melanoma 104%

Cc1cc(O)ccc1O
inactive: NCI-H23 lung 104% | NCI-H226 lung 96.1% | NCI-H322M lung 98.5% | HOP-62 NSCLC 89.8% | NCI-H460 lung 106% | NCI-H522 lung 82.9% | A549/ATCC NSCLC 108% | 786-0 renal 75.3% | DU-145 prostate 114% | K-562 leukemia 94.1% | MALME-3M melanoma 101% | MDA-MB-231 breast 87.3% | RXF 393 renal 112% | SF-268 CNS 102% | SF-295 CNS 129% | SF-539 CNS 95.5% | UACC-257 melanoma 99.5% | M14 melanoma 96.4%

O=S(=O)(O)C(Nc1ccccc1)c1ccccc1 (centres undefined)
inactive: NCI-H23 lung 103% | NCI-H226 lung 91.5% | NCI-H322M lung 97.6% | HOP-62 NSCLC 100% | NCI-H460 lung 102% | NCI-H522 lung 102% | A549/ATCC NSCLC 103% | 786-0 renal 100% | COLO 205 colon 103% | DU-145 prostate 110% | K-562 leukemia 87.6% | MDA-MB-231 breast 99.1% | SF-268 CNS 107% | SF-295 CNS 107% | SF-539 CNS 93.6% | UACC-257 melanoma 140% | M14 melanoma 98.7%

CC(CC(=O)c1ccccc1)c1ccccc1 (centres undefined)
inactive: NCI-H23 lung 106% | NCI-H226 lung 98.4% | NCI-H322M lung 90.6% | HOP-62 NSCLC 119% | NCI-H460 lung 104% | NCI-H522 lung 84.1% | 786-0 renal 96.8% | COLO 205 colon 123% | DU-145 prostate 112% | K-562 leukemia 102% | MALME-3M melanoma 93% | MDA-MB-231 breast 119% | SF-268 CNS 110% | SF-295 CNS 95.8% | SF-539 CNS 105% | UACC-257 melanoma 94.1% | M14 melanoma 119%

N#Cc1ccc(NC(=O)Nc2cccc(C#N)c2)cc1
inactive: NCI-H23 lung 86.3% | NCI-H226 lung 116% | NCI-H322M lung 116% | HOP-62 NSCLC 112% | NCI-H460 lung 78.8% | NCI-H522 lung 51.9% | A549/ATCC NSCLC 69.1% | 786-0 renal 97.5% | DU-145 prostate 116% | K-562 leukemia 46.1% | MALME-3M melanoma 121% | MDA-MB-231 breast 92.1% | RXF 393 renal 99.3% | SF-268 CNS 112% | SF-295 CNS 89.3% | SF-539 CNS 93.9% | UACC-257 melanoma 89.2% | M14 melanoma 98.1%
